One assay has as its system CAOV3. In words: Primary qHTS to identify gynecologic anti-cancer compounds using libraries of approved drugs and bioactive compounds (AID 1345084). Also: % is scaled to controls: 0 for no effect and ±100 for the full control effect; nearly all actives have a fitted effect of over 55% in size. The following applies: Gynecologic cancer cell panel viability, ATPlite luminescence, 48 h; series mostly up to 57.5 µM. An outline of the steps: (§1)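 Cytotoxicity screen measuring ATP content by luciferase luminescence. Each compound is applied at five concentrations for 48 h at 37 C with 5% CO2.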

A further assay has as its system CASKI. Described as above. The following applies: Gynecologic cancer cell panel viability, ATPlite luminescence, 48 h; series mostly up to 57.5 µM. An outline of the steps:
as §1

The next assay relates to Es-2. Described as above. The following applies: Gynecologic cancer cell panel viability, ATPlite luminescence, 48 h; series mostly up to 57.5 µM. An outline of the steps: as §1
On the technique in general: In ATP-based viability assays light output follows the ATP content of the culture.

A further assay relates to HeLa. Described as above. To be noted: Gynecologic cancer cell panel viability, ATPlite luminescence, 48 h; series mostly up to 57.5 µM. In outline:
as §1

A further assay relates to Hek293T. The description is as above. To be noted: Gynecologic cancer cell panel viability, ATPlite luminescence, 48 h, control line for the selectivity index; series mostly up to 57.5 µM. An outline of the steps:
as §1

Another assay concerns JEG-3. The description is as above. The following applies: Gynecologic cancer cell panel viability, ATPlite luminescence, 48 h; series mostly up to 57.5 µM. In outline:
as §1

The next assay relates to OV90. The description is as above. To be noted: Gynecologic cancer cell panel viability, ATPlite luminescence, 48 h; series mostly up to 57.5 µM. An outline of the steps: as §1
The subject of a further assay is PA-1. The assay is described as above. The following applies: Gynecologic cancer cell panel viability, ATPlite luminescence, 48 h; series mostly up to 57.5 µM. An outline of the steps: as §1
In a further assay the test system is SKOV3. The assay is described as above. To be noted: Gynecologic cancer cell panel viability, ATPlite luminescence, 48 h; series mostly up to 57.5 µM. In outline:
as §1

For a further assay, the system named is Tov-21-G. The description is as above. To be noted: Gynecologic cancer cell panel viability, ATPlite luminescence, 48 h; series mostly up to 57.5 µM. In outline:
as §1

For another assay, the system named is Tov112D. The description is as above. The following applies: Gynecologic cancer cell panel viability, ATPlite luminescence, 48 h; series mostly up to 57.5 µM. In outline: as §1
Assay [1] can be described thus: Drug repurposing screens with cells derived from glioblastoma tumor samples (AID 1345199). Also: nearly all actives have a fitted effect of over 40% in size. Also: potency is read from the fitted curve at half-maximal effect. As to activity, negative = cell killing: % is scaled to controls: 0 for no effect and ±100 for the full control effect. To be noted: GBM patient neurospheres viability, ATP luminescence, 48 h. An outline of the steps:
(§2)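 Primary testing used CD133+ neurospheres from four GBM patients, seven concentrations, 48 h exposure and ATP-based viability; confirmation added three slower-growing patient lines.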

For a further assay, the system named is astro. Described as above. The following applies: viability, ATP luminescence, 48 h; series mostly up to 45.9 µM. An outline of the steps:
as §2

In assay [2] the target is Nuclear receptor subfamily 1 group I member 2 (Rattus norvegicus) (UniProt Q9R1A7). Nature of the assay: qHTS assay for small molecule activators of the rat pregnane X receptor (rPXR) signaling pathway (AID 651751; call rule not given here; also: 0% is about no effect). To be noted: rPXR reporter cells, luciferase (One-Glo), 24 h.
Sequence of Nuclear receptor subfamily 1 group I member 2 (Rattus norvegicus) (Q9R1A7 whole entry, looked up): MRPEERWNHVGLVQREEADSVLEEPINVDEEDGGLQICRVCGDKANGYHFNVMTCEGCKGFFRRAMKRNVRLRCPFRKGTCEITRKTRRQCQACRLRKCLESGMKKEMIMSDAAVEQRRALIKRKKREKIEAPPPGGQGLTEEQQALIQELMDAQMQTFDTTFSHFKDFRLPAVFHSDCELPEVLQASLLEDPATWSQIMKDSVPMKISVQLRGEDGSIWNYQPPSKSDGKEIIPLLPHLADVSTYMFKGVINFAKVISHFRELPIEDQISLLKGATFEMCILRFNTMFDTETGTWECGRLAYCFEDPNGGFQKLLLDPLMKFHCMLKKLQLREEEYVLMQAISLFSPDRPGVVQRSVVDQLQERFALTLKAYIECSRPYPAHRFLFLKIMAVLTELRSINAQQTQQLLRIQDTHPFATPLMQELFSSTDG
Assay [3] in a line: qHTS assay for small molecule activators of the human pregnane X receptor (PXR) signaling pathway (AID 720659; call rule not given here; also: 0% is about no effect). (Quantitative high-throughput screening tests each substance at several concentrations.)
Where [4] appears, read: at 45.9 µM (top of the series), tumour line B.
Where [5] appears, read: at 45.9 µM (top of the series), tumour line D.
The mark [6] stands for this setting: at 46 µM (top of the series), tumour line A.
[7] abbreviates: at 21.2 µM (top of the series), tumour line B.
[8] abbreviates: at 21.2 µM (top of the series), tumour line D.
[9] abbreviates: at 21.3 µM (top of the series), tumour line A.

A number with no mark means an inactive call. Records with an inconclusive call do not appear. Where a structure was tested more than once in an assay, its records may differ in their call. The source made the active and inactive calls. Unless noted, calls follow the shape of the dose curve; as a rule, active = well fitted curve in the direction sought with a large enough effect; inconclusive = small, poorly fitted or top-dose-only effect, or another doubt; inactive = no such curve, though single readings can be large; an effect the other way counts as inactive or inconclusive.

Take `CC[C@@H](CO)NC(=O)[C@@H]1C=C2c3cccc4c3c(cn4C)C[C@H]2N(C)C1`: the Potency entry in the assay with CAOV3, in the assay with CASKI, in the assay with Es-2, in the assay with HeLa, with Hek293T and with JEG-3 was “inactive” each time. Further, the Potency result in the assay on OV90, in the assay with PA-1, in the assay on SKOV3, with Tov-21-G and in the assay on Tov112D was “inactive” in each case. For the same compound, the results for the Potency in assay [1] (tumour line A) and in assay [1] (tumour line B) were 35.5 µM (active) and 17.8 µM (active), respectively.
As for `Oc1ccccc1-c1ccccc1`, the Potency entry in the assay with CAOV3, in the assay on CASKI, in the assay on Es-2, with HeLa, in the assay with Hek293T and with JEG-3 was “inactive” each time. Further, the Potency entry in the assay with OV90, with PA-1, with SKOV3, in the assay on Tov-21-G, in the assay on Tov112D and in the assay with astro was “inactive” throughout. For the same compound, the activity, negative = cell killing in [1] (setting [4]) is -14.5%; in assay [1] (setting [5]) it was -15.4%; in [1] (setting [6]), -19.2%. Also, the max response in [2] was -0.588% [middle of 4 runs].
As to `CC(C)=CC1C(C(=O)OCc2cccc(Oc3ccccc3)c2)C1(C)C` (stereo not drawn), the Potency entry with CAOV3, in the assay on CASKI, with Es-2, in the assay on HeLa, with Hek293T and in the assay with JEG-3 was “inactive” throughout. In addition, the Potency entry in the assay on OV90, in the assay with PA-1, with SKOV3, in the assay on Tov-21-G, with Tov112D and with astro was “inactive” throughout. Further, the activity, negative = cell killing in assay [1] (setting [4]) was -17.7%; in assay [1] (setting [5]) it was -26.5%. Also, the Potency in assay [1] (tumour line A) is 12.6 µM (active).
In the case of `CC(C)(C)CC(C)(C)c1ccc(O)cc1`, the Potency result in the assay with CAOV3, in the assay on CASKI, with Es-2, in the assay on HeLa, in the assay with Hek293T and in the assay with JEG-3 was “inactive” throughout. Also, the Potency result with OV90, in the assay with PA-1, with SKOV3, with Tov-21-G and with Tov112D was “inactive” throughout. The activity, negative = cell killing in [1] (setting [5]) is -15%. In addition, the Potency in assay [1] (tumour line B) is 44.7 µM (active); in [1] (tumour line D) it was 63.1 µM (active). Moreover, the max response in assay [2] is -11.1%.
Turning to `NCC1(CC(=O)O)CCCCC1`, the Potency result in the assay on CAOV3, in the assay with CASKI, in the assay on Es-2, with HeLa, in the assay with Hek293T and in the assay on JEG-3 was “inactive” in each case. Moreover, the Potency entry with OV90, with PA-1, with SKOV3, with Tov-21-G, with Tov112D and in the assay on astro was “inactive” in each case. For the same compound, the values for the activity, negative = cell killing in assay [1] (setting [7]), in assay [1] (setting [8]) and in assay [1] (setting [9]) were -18.9%, -10.4% and -25.7%, respectively.
Regarding `Nc1ccncc1`, the Potency result with CAOV3, in the assay with CASKI, in the assay on Es-2, with HeLa, in the assay with Hek293T and in the assay with JEG-3 was “inactive” throughout. The Potency result in the assay on OV90, with PA-1, with SKOV3, with Tov-21-G, with Tov112D and with astro was “inactive” throughout. In addition, the activity, negative = cell killing in assay [1] (setting [4]) is -0.63%; in assay [1] (setting [5]) it was -4.86%; in assay [1] (setting [6]), -29.8%. Moreover, the max response in assay [2] was -1.96%. Further, the compound was called inactive in assay [3].
For `CNCC(O)c1ccc(O)cc1` (stereo not drawn), the Potency result in the assay with CAOV3, with CASKI, in the assay on Es-2, in the assay on HeLa, in the assay on Hek293T and in the assay on JEG-3 was “inactive” each time. Besides, the Potency entry in the assay on OV90, in the assay on PA-1, with SKOV3, in the assay with Tov-21-G, with Tov112D and in the assay with astro was “inactive” each time. The activity, negative = cell killing in assay [1] (setting [7]) was 9.4%; in [1] (setting [8]), 0.215%; in assay [1] (setting [9]), -26.2%. Further, the max response in [2] was -0.194%. In addition, the call in assay [3] was inactive.

The record behind these values is PubChem BioAssay (NCATS).
